Data: the supplement of paper PMC10849652
The full data set covers some 7,900 targets. This sample favours those with a hit. About 0.6% of all pairs of compound and target were hits.

Compound: C1=CC2=C(C=CC(=C2)/C=C\3/C(=O)NC(=NCC4=CC=CS4)S3)N=C1
Assay: log2 fold change, soluble protein after heating vs DMSO (PISA); higher = thermal stabilisation; K562 cells, 10 uM, 30 min; active = over 0.2 and 3.5 SD of the protein, either way, in both replicates (recomputed)
How it was run: (§1)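 K562 cells at 2×10^6 cells/mL were given 10 μM compound for 30 min. Aliquots then went through 3 min of heating across 48°C-58°C, were pooled, and were extracted in PBS with 0.5% NP-40 at 4°C, and the supernatant after 21,000xg for 90 min was quantified by TMTpro 16plex LC-MS/MS with channel sums equalised. Thermal stability relative to control samples, from duplicates, is given as log2 fold change.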

Chain of UniProt Q16850 (Q16850 whole entry, looked up): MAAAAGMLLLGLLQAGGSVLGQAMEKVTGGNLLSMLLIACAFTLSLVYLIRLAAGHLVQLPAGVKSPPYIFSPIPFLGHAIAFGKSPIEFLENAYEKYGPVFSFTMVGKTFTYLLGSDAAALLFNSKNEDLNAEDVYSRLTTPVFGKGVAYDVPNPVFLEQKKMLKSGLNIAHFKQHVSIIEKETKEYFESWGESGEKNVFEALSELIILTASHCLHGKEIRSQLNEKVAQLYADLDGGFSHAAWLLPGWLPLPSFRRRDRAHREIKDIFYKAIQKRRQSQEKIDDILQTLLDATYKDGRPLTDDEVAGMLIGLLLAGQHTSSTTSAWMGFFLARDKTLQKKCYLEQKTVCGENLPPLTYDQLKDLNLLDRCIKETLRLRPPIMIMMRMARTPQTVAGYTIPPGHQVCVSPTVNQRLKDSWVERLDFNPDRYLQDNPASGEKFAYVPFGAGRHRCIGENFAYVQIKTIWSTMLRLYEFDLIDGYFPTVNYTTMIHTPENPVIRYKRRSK
Chain of UniProt Q5QP82 (Q5QP82 whole entry, looked up): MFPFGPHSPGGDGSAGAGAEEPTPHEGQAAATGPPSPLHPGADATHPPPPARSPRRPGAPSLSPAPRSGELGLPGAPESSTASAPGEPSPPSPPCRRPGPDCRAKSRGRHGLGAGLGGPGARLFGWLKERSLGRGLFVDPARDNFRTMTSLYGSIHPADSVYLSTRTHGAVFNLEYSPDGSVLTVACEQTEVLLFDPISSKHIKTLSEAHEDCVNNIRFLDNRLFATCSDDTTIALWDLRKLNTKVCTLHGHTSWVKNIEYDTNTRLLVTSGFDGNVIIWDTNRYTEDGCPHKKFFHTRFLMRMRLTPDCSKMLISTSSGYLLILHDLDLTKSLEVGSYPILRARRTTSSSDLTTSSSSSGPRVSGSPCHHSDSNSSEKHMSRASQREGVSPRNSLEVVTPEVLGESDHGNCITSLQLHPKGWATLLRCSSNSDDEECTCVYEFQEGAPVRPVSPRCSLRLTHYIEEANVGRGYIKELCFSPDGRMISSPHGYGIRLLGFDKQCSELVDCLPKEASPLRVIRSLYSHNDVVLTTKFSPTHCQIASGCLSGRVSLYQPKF
Chain of UniProt P07711 (P07711 whole entry, looked up): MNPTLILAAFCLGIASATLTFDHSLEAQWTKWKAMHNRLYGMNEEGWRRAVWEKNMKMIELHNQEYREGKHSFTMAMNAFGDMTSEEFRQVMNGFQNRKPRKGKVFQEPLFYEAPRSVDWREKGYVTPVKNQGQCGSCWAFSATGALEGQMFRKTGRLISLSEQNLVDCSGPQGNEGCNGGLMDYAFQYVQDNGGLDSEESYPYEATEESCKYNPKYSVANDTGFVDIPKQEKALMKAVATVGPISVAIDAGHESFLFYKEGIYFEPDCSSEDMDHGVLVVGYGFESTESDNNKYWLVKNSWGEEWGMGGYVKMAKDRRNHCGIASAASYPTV
Chain of UniProt O43237 (O43237 whole entry, looked up): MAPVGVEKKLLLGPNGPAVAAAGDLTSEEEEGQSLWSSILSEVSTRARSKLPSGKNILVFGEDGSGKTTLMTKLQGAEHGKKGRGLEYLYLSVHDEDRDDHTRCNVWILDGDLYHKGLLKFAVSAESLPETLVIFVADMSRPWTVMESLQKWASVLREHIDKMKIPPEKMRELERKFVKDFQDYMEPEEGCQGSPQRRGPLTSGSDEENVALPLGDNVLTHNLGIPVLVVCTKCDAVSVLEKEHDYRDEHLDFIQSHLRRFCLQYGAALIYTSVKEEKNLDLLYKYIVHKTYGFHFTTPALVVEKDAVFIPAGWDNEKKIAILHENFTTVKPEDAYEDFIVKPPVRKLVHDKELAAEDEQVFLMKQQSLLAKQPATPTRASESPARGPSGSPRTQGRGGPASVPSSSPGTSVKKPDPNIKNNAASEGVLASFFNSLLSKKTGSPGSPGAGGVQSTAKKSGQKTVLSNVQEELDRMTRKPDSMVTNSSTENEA
Chain of UniProt Q96KP1 (Q96KP1 whole entry, looked up): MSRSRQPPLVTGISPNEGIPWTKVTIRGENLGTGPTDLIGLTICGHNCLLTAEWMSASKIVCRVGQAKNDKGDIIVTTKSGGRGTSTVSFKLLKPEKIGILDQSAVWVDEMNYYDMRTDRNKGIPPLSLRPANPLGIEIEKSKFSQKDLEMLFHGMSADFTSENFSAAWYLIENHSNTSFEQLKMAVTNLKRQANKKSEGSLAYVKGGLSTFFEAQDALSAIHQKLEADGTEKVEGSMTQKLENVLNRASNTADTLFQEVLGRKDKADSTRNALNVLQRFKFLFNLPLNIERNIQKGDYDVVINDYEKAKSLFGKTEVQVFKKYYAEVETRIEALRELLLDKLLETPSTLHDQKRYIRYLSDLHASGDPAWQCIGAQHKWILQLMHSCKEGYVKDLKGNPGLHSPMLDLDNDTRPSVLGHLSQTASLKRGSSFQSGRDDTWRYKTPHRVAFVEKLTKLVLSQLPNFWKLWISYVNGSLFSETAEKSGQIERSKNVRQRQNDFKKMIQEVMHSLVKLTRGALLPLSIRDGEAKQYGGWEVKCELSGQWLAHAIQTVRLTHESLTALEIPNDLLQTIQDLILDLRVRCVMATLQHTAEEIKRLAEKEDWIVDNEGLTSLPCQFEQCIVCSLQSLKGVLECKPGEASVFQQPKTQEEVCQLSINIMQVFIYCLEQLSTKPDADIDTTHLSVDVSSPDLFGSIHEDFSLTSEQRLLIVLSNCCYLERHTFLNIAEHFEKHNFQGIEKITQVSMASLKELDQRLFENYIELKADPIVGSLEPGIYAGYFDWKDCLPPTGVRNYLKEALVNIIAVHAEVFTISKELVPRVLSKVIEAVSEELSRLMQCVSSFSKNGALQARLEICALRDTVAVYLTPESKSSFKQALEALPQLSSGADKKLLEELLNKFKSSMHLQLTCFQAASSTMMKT
Chain of UniProt O60573 (O60573 whole entry, looked up): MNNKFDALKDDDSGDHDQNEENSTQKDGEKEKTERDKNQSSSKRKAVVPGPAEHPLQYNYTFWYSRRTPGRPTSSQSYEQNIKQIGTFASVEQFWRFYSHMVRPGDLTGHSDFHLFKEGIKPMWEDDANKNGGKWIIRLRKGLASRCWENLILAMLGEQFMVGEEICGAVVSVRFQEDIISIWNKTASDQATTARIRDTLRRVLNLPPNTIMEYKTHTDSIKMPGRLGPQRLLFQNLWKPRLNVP
Chain of UniProt P11182 (P11182 whole entry, looked up): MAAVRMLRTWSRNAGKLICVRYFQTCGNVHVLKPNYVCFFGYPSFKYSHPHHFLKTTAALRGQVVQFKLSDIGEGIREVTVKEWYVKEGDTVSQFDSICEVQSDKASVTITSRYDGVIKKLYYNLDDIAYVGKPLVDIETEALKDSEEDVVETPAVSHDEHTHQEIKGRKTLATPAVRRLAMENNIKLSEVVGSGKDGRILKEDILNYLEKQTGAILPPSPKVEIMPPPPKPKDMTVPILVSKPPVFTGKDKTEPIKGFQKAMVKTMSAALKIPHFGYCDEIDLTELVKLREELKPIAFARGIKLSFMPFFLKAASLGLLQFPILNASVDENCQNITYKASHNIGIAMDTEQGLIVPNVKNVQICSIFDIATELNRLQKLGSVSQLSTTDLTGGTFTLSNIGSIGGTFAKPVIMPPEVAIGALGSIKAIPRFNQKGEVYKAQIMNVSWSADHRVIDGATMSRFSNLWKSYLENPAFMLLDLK
Chain of UniProt O60911 (O60911 whole entry, looked up): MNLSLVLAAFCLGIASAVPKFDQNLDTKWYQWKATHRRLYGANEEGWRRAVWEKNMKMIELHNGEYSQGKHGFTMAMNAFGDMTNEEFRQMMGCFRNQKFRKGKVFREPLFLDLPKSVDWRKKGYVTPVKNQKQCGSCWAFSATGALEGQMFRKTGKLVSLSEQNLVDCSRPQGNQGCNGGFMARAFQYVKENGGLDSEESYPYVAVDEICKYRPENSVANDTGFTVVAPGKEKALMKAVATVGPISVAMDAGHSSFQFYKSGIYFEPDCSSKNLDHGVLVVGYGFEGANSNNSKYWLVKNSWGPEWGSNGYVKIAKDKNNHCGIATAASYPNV
Chain of UniProt Q5NDL2 (Q5NDL2 whole entry, looked up): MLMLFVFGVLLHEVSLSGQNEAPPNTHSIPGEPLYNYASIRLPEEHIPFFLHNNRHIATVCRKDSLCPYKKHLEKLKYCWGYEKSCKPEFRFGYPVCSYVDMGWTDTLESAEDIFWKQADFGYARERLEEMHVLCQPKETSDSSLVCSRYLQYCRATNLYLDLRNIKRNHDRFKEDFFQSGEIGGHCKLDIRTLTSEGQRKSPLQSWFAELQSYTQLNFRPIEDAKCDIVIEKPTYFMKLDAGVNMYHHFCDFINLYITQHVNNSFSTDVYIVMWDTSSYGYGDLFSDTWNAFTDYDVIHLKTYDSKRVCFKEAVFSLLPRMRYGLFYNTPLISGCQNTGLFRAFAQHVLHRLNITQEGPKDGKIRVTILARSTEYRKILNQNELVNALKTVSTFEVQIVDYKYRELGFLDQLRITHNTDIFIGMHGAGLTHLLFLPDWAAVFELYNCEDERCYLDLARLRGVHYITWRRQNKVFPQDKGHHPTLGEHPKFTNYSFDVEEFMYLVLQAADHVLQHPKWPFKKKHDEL
Chain of UniProt Q96GE9 (Q96GE9 whole entry, looked up): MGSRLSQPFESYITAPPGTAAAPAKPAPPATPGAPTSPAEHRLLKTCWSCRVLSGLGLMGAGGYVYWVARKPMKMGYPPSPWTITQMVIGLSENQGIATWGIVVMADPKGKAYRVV
Chain of UniProt Q13011 (Q13011 whole entry, looked up): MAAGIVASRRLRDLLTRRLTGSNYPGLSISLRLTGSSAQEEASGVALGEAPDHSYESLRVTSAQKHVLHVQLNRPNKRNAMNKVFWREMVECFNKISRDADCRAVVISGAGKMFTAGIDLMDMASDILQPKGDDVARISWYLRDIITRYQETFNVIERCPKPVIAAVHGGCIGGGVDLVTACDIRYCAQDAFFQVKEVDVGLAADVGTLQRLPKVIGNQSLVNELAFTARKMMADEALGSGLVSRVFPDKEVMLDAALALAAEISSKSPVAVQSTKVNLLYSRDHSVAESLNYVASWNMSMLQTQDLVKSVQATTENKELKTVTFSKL

log2 fold change, inactive:
EOGT (UniProt Q5NDL2) -0.026
CUEDC2 (UniProt Q9H467) -0.021
DDX5 (UniProt P17844) -0.003
EIF4E2 (UniProt O60573) -0.007
ERLIN1 (UniProt O75477) -0.015
EEF1AKNMT (UniProt Q8N6R0) 0.114
EIF4A1 (UniProt P60842) 0.016
DCTPP1 (UniProt Q9H773) -0.073
DNAJB12 (UniProt Q9NXW2) 0.004
DDX4 (UniProt Q9NQI0) 0.006
EXOC2 (UniProt Q96KP1) 0.05
DMAC1 (UniProt Q96GE9) 0.059
EEA1 (UniProt Q15075) 0.01
DDX46 (UniProt Q7L014) 0.034
CYP51A1 (UniProt Q16850) 0.007
DCTN1 isoform 4 (UniProt Q14203) 0.037
CWC27 (UniProt Q6UX04) 0.021
DNAJC19 (UniProt Q96DA6) -0.005
DUS2 (UniProt Q9NX74) 0.166
ECH1 (UniProt Q13011) 0.126
DBT (UniProt P11182) -0.03
FAAP100 (UniProt Q0VG06) 0.052
FAM207A (UniProt Q9NSI2) -0.204
EEF1D isoform 2 (UniProt P29692) 0.025
DNAH11 (UniProt Q96DT5) 0.012
DAB2 (UniProt P98082) 0.037
DYNC1LI2 (UniProt O43237) -0.04
DNAJC7 (UniProt Q99615) 0.014
DLD (UniProt P09622) -0.007
DCAF10 (UniProt Q5QP82) -0.038
DCAF6 isoform 3 (UniProt Q58WW2) 0.007
FAM122A (UniProt Q96E09) -0.068
FAM83D (UniProt Q9H4H8) -0.016
DNAJB1 (UniProt P25685) 0.024
DNTTIP2 (UniProt Q5QJE6) 0.005
CTSL (UniProt P07711) -0.203
CTSV (UniProt O60911) 0.035
EDC3 (UniProt Q96F86) -0.007
EIF3J (UniProt O75822) 0.012

Compound: C1=CC2=NC=CN=C2C=C1/C=C/3\C(=O)NC(=O)S3
Assay: as above
How it was run: as §1

log2 fold change, inactive:
EOGT (UniProt Q5NDL2) -0.016
CUEDC2 (UniProt Q9H467) 0.117
DDX5 (UniProt P17844) -0.046
EIF4E2 (UniProt O60573) -0.054
ERLIN1 (UniProt O75477) -0.011
EEF1AKNMT (UniProt Q8N6R0) 0.013
EIF4A1 (UniProt P60842) -0.021
DCTPP1 (UniProt Q9H773) 0.035
DNAJB12 (UniProt Q9NXW2) 0.032
DDX4 (UniProt Q9NQI0) 0
EXOC2 (UniProt Q96KP1) 0.006
DMAC1 (UniProt Q96GE9) -0.004
EEA1 (UniProt Q15075) 0.046
DDX46 (UniProt Q7L014) 0
CYP51A1 (UniProt Q16850) 0.018
DCTN1 isoform 4 (UniProt Q14203) -0.009
CWC27 (UniProt Q6UX04) 0.02
DNAJC19 (UniProt Q96DA6) 0.04
DUS2 (UniProt Q9NX74) -0.011
ECH1 (UniProt Q13011) -0.018
DBT (UniProt P11182) 0.038
FAAP100 (UniProt Q0VG06) 0.17
FAM207A (UniProt Q9NSI2) -0.018
EEF1D isoform 2 (UniProt P29692) 0.02
DNAH11 (UniProt Q96DT5) -0.023
DAB2 (UniProt P98082) 0.008
DYNC1LI2 (UniProt O43237) -0.073
DNAJC7 (UniProt Q99615) 0.024
DLD (UniProt P09622) -0.018
DCAF10 (UniProt Q5QP82) 0.064
DCAF6 isoform 3 (UniProt Q58WW2) 0.045
FAM122A (UniProt Q96E09) 0.051
FAM83D (UniProt Q9H4H8) 0.02
DNAJB1 (UniProt P25685) 0.053
DNTTIP2 (UniProt Q5QJE6) -0.043
CTSL (UniProt P07711) 0.019
CTSV (UniProt O60911) -0.004
EDC3 (UniProt Q96F86) -0.227
EIF3J (UniProt O75822) 0.048
